# Experimental data as given in the supplement of paper PMC3334620.
# In all, about 33,000 sequences were measured (“E-score (-0.5 to 0.5)”: median about -0.011, highest 2% from about 0.28 on). The sample holds the highest values, similar sequences and a random draw of the others, so the mix is not that of the screen.
# Target: T1, Gcr1 (UniProt P07261)
# T1 sequence: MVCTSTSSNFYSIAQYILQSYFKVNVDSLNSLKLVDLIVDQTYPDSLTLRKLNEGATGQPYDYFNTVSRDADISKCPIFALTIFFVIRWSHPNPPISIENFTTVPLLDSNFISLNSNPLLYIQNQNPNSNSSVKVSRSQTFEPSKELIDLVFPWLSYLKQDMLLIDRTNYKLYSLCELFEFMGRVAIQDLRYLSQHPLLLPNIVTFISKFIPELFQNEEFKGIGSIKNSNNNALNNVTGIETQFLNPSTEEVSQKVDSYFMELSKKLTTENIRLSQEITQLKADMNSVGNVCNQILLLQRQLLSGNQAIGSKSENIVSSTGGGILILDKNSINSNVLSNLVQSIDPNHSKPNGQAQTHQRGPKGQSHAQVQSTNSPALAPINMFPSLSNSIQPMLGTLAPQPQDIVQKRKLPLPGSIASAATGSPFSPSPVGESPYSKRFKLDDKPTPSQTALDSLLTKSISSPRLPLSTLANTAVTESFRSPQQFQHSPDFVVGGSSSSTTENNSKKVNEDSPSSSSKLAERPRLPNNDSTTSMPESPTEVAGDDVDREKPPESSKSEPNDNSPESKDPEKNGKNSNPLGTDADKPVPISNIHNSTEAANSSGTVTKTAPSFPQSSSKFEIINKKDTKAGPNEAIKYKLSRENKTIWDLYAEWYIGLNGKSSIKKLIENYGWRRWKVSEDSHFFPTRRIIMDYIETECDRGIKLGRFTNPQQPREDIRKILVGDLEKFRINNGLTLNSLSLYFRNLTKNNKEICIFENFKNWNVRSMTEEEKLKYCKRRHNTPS
# Assay: PBM E-score (8-mer binding enrichment) (E-score (-0.5 to 0.5)); higher = stronger / more preferred TF binding
# Conditions: protein concentration: 100 nM; construct: GST-full length
# Summary of the method: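 Bound GST-tagged yeast transcription factors, applied at about 100-200 nM to double-stranded universal all-10-mer Agilent arrays, were detected with fluorescent anti-GST. Scans were normalised with masliner. A modified Wilcoxon-Mann-Whitney statistic, the E-score, was assigned to each ungapped eight-base word pooled with its reverse complement by the Universal PBM Analysis Suite.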
row,Sequence,PBM E-score
1,AAGCAGGA,0.0293
2,ACGTTCAC,-0.22
3,AAGAGAGC,-0.276
4,AATACAGG,0.343
5,TCCAAAGA,0.0425
6,CCGCTTCC,0.346
7,ATTAGGCG,0.309
8,CGTCCAGA,0.233
9,CTGGCTGA,-0.225
10,CGGGGTGC,0.226
11,GCTTCCCC,0.341
12,AGGTTGCA,0.125
13,ATAGTGGG,0.308
14,AAAGCCTC,-0.0619
15,GTATCGCA,-0.00444
16,AACCACTA,0.241
17,GCAGCTAA,0.329
18,ACCCACAC,-0.0404
19,ATTCGAAT,0.0645
20,TAGTGGCA,0.289
21,AGGCTTCG,0.00576
22,TAGGCGCA,0.225

row,Sequence,PBM E-score
1,GCGCCTGA,0.171
2,GGCATCTA,0.347
3,CCGGTACG,-0.0393
4,CTATGCTA,-0.075
5,GCTTCTCA,0.299
6,CGGGCATC,0.282
7,CGATGCTA,0.266
8,ATGACCCG,-0.321
9,AGGGATCG,-0.151
10,CACGCTGA,-0.0481
11,ACACACTC,0.0505
12,ATAAGCTG,0.15
13,CGAATGTA,-0.0414
14,AGACGGAA,-0.0525
15,AATTCCCA,-0.0967
16,ACTGGAAC,0.301
17,CCACTTCG,0.0958
18,AACGTCCC,-0.159
19,AGCGAGCA,-0.108
20,AATAGACG,0.286
21,TCTCAAAA,0.137
22,AACGCCTA,-0.0917

row,Sequence,PBM E-score
1,AAGGTGTC,0.0915
2,AGCCGTGG,-0.108
3,AGGGCATC,0.129
4,CTAGTGGA,0.298
5,AAGCAGGT,0.161
6,CATCCTGA,0.292
7,GAGCGCCC,0.234
8,AGGGAGCG,0.0432
9,CCTCCTGC,-0.0964
10,CCGGGACA,-0.0293
11,CCAGTTAG,0.0191
12,ACCCCGCC,0.0633
13,GTTCATAA,0.0771
14,CGCAACAG,-0.0598
15,CAATTCCA,0.0815
16,CCGTATAA,0.195
17,CGTGGAGC,-0.0506
18,AGAACCGG,0.214
19,AATAAGAG,0.0844
20,ATCAGATA,-0.111
21,ACCTCCTC,-0.194
22,GCGGCCCC,0.19

row,Sequence,PBM E-score
1,ACGAATCC,0.288
2,ATAGGCTG,-0.0658
3,AGAACCTA,0.0206
4,CCTCTATA,0.266
5,ACGCTAGA,-0.0413
6,AATGGGAG,0.0925
7,GGGTTAAC,0.0316
8,AATGCTCT,-0.112
9,GCGTCCCC,0.304
10,CATTAGGC,-0.0378
11,AAGATATT,0.125
12,AATGGTGC,0.208
13,ACTCATAA,-0.0566
14,AATCCGTC,-0.0275
15,ATTTAGGA,0.286
16,GGCTTCTA,0.297
17,ATATAGAG,0.133
18,GCTGACTA,-0.0111
19,CGGGGCCC,0.219
20,TCTAGGAA,0.105
21,GTTAAATA,0.0652
22,GCCCTGTA,0.0785

row,Sequence,PBM E-score
1,ATGCTAAC,0.139
2,CGAAGCCC,0.268
3,CAATCGGG,0.0633
4,GGAATCTA,0.357
5,AAAATTGG,0.316
6,AAGCACCA,0.0436
7,CACCAAGG,0.0974
8,ATAGCACC,0.159
9,CTGGAACA,-0.0357
10,AGTGTCAG,-0.142
11,AGCAGCAT,-0.00516
12,CCTGTATA,0.2
13,CGCTCCCA,0.132
14,CGGACGTC,0.134
15,CAGAAGCG,0.223
16,CACTTCCC,0.0585
17,GACGCCCC,0.0383
18,AAAGCTGC,-0.123
19,CCGGATTA,-0.0163
20,ACTATTGC,0.0299
21,CAAGCGGA,-0.137
22,GGATATCC,-0.206
